Results: PubChem BioAssay (NCATS)
Records with an inconclusive call do not appear. Entries that show only a call come without a potency. Activity calls are given as the source filed them. The call rests on the fitted dose curve; in most records, active means well fitted inhibition curve with a large enough effect; inconclusive means small, poorly fitted or top-dose-only effect; inactive means flat fitted curve, though single readings scatter.

Columns and labels:
Experiment in all cases: qHTS profiling for inhibitors of Plasmodium falciparum proliferation (AID 504749); further: nearly all actives have a fitted effect of over 60% in size
Settings in all cases: P. falciparum in erythrocytes, SYBR Green DNA, 72 h; series mostly up to 28.7 µM
CP237 = tested on: CP237
In short: (§1)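 SYBR Green fluorescence of parasite DNA, read after lysis and overnight dark incubation, measured growth over 72 h in erythrocyte culture at 0.3% parasitemia and 2.5% hematocrit. Data normalised to DMSO and 0.29 uM artemisinin, with plate-drift correction.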

CP238 = tested on: CP238
In short: as §1

CP250 = tested on: CP250
In short: as §1

CP252 = tested on: CP252
In short: as §1

CP256 = tested on: CP256
In short: as §1

CP260 = tested on: CP260
In short: as §1

CP262 = tested on: CP262
In short: as §1

CP265 = tested on: CP265
In short: as §1

CP266 = tested on: CP266
In short: as §1

CP268 = tested on: CP268
In short: as §1

CP269 = tested on: CP269
In short: as §1

CP286 = tested on: CP286
In short: as §1

CP291 = tested on: CP291
In short: as §1

CP297 = tested on: CP297
In short: as §1

CP305 = tested on: CP305
In short: as §1

CP315 = tested on: CP315
In short: as §1

CP325 = tested on: CP325
In short: as §1

CP329 = tested on: CP329
In short: as §1

CP335 = tested on: CP335
In short: as §1

CP247 = tested on: CP247
In short: as §1
Potency means the concentration at half of the fitted maximal effect.

| Compound | Potency (CP237) | Potency (CP238) | Potency (CP250) | Potency (CP252) | Potency (CP256) | Potency (CP260) | Potency (CP262) | Potency (CP265) | Potency (CP266) | Potency (CP268) | Potency (CP269) | Potency (CP286) | Potency (CP291) | Potency (CP297) | Potency (CP305) | Potency (CP315) | Potency (CP325) | Potency (CP329) | Potency (CP335) | Potency (CP247) |
| --- | --- | --- | --- | --- | --- | --- | --- | --- | --- | --- | --- | --- | --- | --- | --- | --- | --- | --- | --- | --- |
| NC(=S)N/N=C/c1cccnc1 | inactive | inactive | inactive | inactive | inactive | inactive | inactive | inactive | inactive | inactive | inactive | inactive | inactive | inactive | inactive | inactive | inactive | inactive | inactive |  |
| NC(N)=NCc1cccc(I)c1 | inactive | inactive | inactive | inactive | inactive |  |  | inactive | inactive | inactive | inactive | inactive | inactive |  | inactive | inactive | inactive | inactive |  | inactive |
| CC[N+](C)(CC)CCOC(=O)C(O)(c1ccccc1)C1CCCCC1 (stereo unspecified) | inactive | inactive |  | inactive | inactive | inactive |  | inactive | inactive | inactive | inactive |  |  |  |  | inactive | inactive | inactive |  |  |
| FC1(F)C(F)(F)C(F)(F)C2(F)C(F)(F)C(F)(F)C(F)(F)C(F)(F)C2(F)C1(F)F (stereo unspecified) | inactive | inactive | inactive | inactive | inactive |  | inactive | inactive | inactive | inactive | inactive | inactive | inactive | inactive | inactive | inactive | inactive | inactive | inactive | inactive |
| CC(C)Nc1cccnc1N1CCN(C(=O)c2cc3cc(NS(C)(=O)=O)ccc3[nH]2)CC1 | inactive | inactive | inactive | inactive | inactive | inactive |  | inactive | inactive | inactive | inactive | inactive | inactive | inactive | inactive | inactive | inactive | inactive | inactive |  |
| CC(C)(C)NC[C@H](O)COc1nsnc1N1CCOCC1 | 5.01 µM (active) |  |  |  |  | 7.94 µM (active) | inactive | 6.31 µM (active) | inactive |  | 15.1 µM (active) |  | 13.5 µM (active) |  | 15.1 µM (active) | inactive |  |  | 8.49 µM (active) |  |
| COc1cc(O)c(C(=O)c2ccccc2)cc1S(=O)(=O)O | inactive | inactive | inactive | inactive |  |  | inactive |  | inactive | inactive |  | inactive | inactive | inactive |  | inactive | inactive | inactive |  | inactive |
| NC(=O)C1(N2CCCCC2)CCN(CCCC(=O)c2ccc(F)cc2)CC1 |  | inactive | inactive | inactive | inactive |  | inactive |  | inactive | inactive | inactive | inactive |  |  |  | inactive | inactive | inactive |  |  |
| CN1CCC(OC(c2ccccc2)c2ccccc2)CC1 |  |  | inactive |  |  | 3.98 µM (active) |  | 3.55 µM (active) | inactive |  |  |  |  | inactive |  | inactive |  |  |  |  |
| O=C(CN1CCN(Cc2ccc3c(c2)OCO3)CC1)N1c2ccccc2Sc2ccccc21 |  |  |  |  |  | 8.91 µM (active) |  | 7.94 µM (active) | inactive |  |  | 10 µM (active) |  |  |  |  |  |  |  |  |
| CN1CCN(C2=Nc3ccccc3Sc3ccc(Cl)cc32)CC1 |  | inactive | inactive | inactive | inactive |  |  |  | inactive | inactive |  |  |  |  | inactive | inactive | inactive | inactive |  | inactive |
| O=C(O)C1(C(=O)O)CCC1.[NH2-].[NH2-].[Pt+2] |  | inactive | inactive | inactive | inactive |  | inactive | inactive | inactive | inactive | inactive | inactive | inactive | inactive | inactive | inactive | inactive | inactive | inactive | inactive |
| COc1ccc(C(=O)c2ccccc2O)c(O)c1 |  | inactive | inactive |  | inactive | inactive | inactive |  | inactive | inactive | inactive | inactive | inactive | inactive | inactive | inactive | inactive | inactive | inactive | inactive |
| CC1CCc2c(N3CCC(O)CC3)c(F)cc3c(=O)c(C(=O)O)cn1c23 (stereo unspecified) |  |  | inactive |  | inactive | 12.6 µM (active) |  | inactive |  |  |  |  |  | inactive |  | inactive | inactive | inactive |  |  |
| CC(=O)OCC(=O)[C@H]1CC[C@H]2[C@@H]3CCC4=CC(=O)CC[C@]4(C)[C@H]3CC[C@]12C |  | inactive | inactive | inactive | inactive | inactive | inactive | inactive | inactive | inactive | inactive | inactive | inactive | inactive | inactive | inactive | inactive | inactive | inactive | inactive |
| O=C(O)CCc1nc2ccccc2[nH]1 |  | inactive |  |  | inactive |  |  | inactive |  |  |  |  |  |  |  |  |  |  |  | inactive |
| CC(C)(C)CC(C)(C)c1ccc(O)c(-n2nc3ccccc3n2)c1 |  |  |  |  |  |  | inactive |  | inactive | inactive | inactive |  | inactive | inactive | inactive | inactive | inactive | inactive |  | 11.2 µM (active) |
| CCN(CC)CCOc1ccccc1C(=O)CCc1ccccc1 |  |  | inactive |  |  | inactive | inactive |  |  |  | inactive |  |  |  |  | inactive |  |  |  |  |
| COC(=O)C(c1ccccc1Cl)N1CCc2sccc2C1 (stereo unspecified) |  |  |  |  |  |  |  |  |  |  |  |  |  | inactive |  |  |  |  |  | inactive |
| CC(C)[N+](C)(C)CC(O)COc1cccc2ccccc12 (stereo unspecified) |  | inactive |  | inactive |  |  | inactive | inactive |  | inactive |  |  |  |  |  |  |  | inactive | 9.53 µM (active) | inactive |
| Cc1cccc(C)c1NC(=O)CN1CCCC1 |  | inactive |  | inactive | inactive | inactive | inactive | inactive |  | inactive | inactive | inactive | inactive | inactive | inactive | inactive | inactive | inactive | inactive | inactive |
| CN1CCN(c2c(F)cc3c(=O)c(C(=O)O)cn4c3c2SCC4)CC1 |  | inactive | inactive |  |  |  | inactive |  | inactive |  |  |  |  |  |  | inactive |  | inactive |  | inactive |
| CC(=O)O[C@H]1C[C@@H]2CC[C@@H]3[C@H](CC[C@@]4(C)[C@H]3C[C@H]([N+]3(C)CCCCC3)[C@@H]4OC(C)=O)[C@@]2(C)C[C@@H]1N1CCCCC1 |  |  |  |  |  |  |  |  |  | inactive |  |  | inactive |  |  | inactive |  |  |  | inactive |
